Results on 57 compounds are retold here after PubChem BioAssay AID504374 (National Center for Advancing Translational Sciences (NCATS), 2011).

The whole screen tested about 1,500 compounds, of which about 100 (6.7%) were called active. A call without a number means that no potency is given here. About 7% were inconclusive and are not listed. Calls come from the whole dose curve; as a rule, active = well fitted inhibition curve with a large enough effect; inconclusive = small, poorly fitted or top-dose-only effect, or effect the other way; inactive = flat fitted curve, though single readings scatter. Many of the other results were omitted from the sample, so actives are more common in it than they were.
Potency is the fitted concentration of half-maximal effect.

Runt-related transcription factor 1 (Homo sapiens) + Core-binding factor subunit beta (Homo sapiens), sequence (Q01196 whole entry, looked up): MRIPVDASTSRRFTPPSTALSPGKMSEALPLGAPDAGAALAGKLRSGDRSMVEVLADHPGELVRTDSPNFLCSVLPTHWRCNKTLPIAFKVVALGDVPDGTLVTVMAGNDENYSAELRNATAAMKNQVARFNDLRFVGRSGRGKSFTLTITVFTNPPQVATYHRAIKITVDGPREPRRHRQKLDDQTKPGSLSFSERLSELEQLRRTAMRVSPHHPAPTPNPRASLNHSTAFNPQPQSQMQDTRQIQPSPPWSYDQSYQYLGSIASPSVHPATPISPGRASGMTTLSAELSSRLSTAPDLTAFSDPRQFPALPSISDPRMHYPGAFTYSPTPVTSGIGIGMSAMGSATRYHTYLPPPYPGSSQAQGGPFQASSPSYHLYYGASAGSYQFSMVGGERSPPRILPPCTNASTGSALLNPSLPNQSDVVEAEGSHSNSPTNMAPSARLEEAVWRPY
Runt-related transcription factor 1 (Homo sapiens) + Core-binding factor subunit beta (Homo sapiens), sequence (Q13951 whole entry, looked up): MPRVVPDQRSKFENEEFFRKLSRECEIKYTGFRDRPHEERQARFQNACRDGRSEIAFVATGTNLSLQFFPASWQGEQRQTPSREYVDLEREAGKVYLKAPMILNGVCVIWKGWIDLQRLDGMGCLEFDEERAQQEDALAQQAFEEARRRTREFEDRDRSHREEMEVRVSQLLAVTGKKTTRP

In the assay the target is Runt-related transcription factor 1 (Homo sapiens) + Core-binding factor subunit beta (Homo sapiens) (UniProt Q01196+Q13951). The experiment in a line: qHTS Assay for Compounds Blocking the Interaction Between CBF-beta and RUNX1 for the Treatment of Acute Myeloid Leukemia: Hit Validation. Note: nearly all actives have a fitted effect of over 60% in size. As to conditions: AlphaScreen CBFb-His/RUNX1-biotin binding; series mostly up to 59.8 µM. The text has this:
NIH Chemical Genomics Center [NCGC]
NIH Molecular Libraries Probe Production centers Network [MLPCN]
Assay Submitter (PI): Paul Liu
Core Binding Factor (CBF) abnormalities are associated with 20-25% of all acute myeloid leukemias (AML), of which 5-10% are further sub classified as acute myelomonocytic leukemia with eosinophilia, also known as M4Eo in the FAB classification scheme. This subtype of leukemia is usually associated with chromosome 16 inversion (p13:q22). Chromosome 16 inversion results in formation of the fusion oncogene CBFB-MYH11, which encodes the fusion protein CBF-beta-SMMHC.
It has been hypothesized that the interference of CBF-beta and RUNX1 binding could have therapeutic implications for patients with CBF mediated leukemias. We developed a CBF-beta and RUNX1 binding assay in AlphaScreenTM format and optimized it for high throughput screening to search for inhibitors. The goal of this project is to screen MLPCN's compound collection (MLSMR) for identifying the inhibitors of the interaction between CBF-beta and RUNX1 proteins as research probes. If these probes work well in the animal models, the ultimate goal of this project is to development a new drug treatment for this disease.
This assay can not be used to assess how apparent inhibitors interfere with protein binding, and whether inhibitors specifically bind to either protein. Disruption of this protein-protein interaction, through any mechanism, is the intended target activity.
The present data set was run to confirm the activity of hits from the primary screen.
NCGC Assay Protocol Summary:
Step, Parameter, Description
(1) Reagent, 3 uL CBFb-His/RUNX1-biotin mix incubated together for 20 minutes at room temperature (30 nM each)
(2) Compound or control, 23 nL compound stock solution
(3) Incubation, 15 minutes at Room temperature
(4) Reagent, 1 uL 50 ng each of beads (Nickel beads and streptavidin beads)
(5) Incubation, 90 minutes at Room temperature
(6) Detection, Excitation=365 nm Emission=440 nm, Envision reader in AlphaScreenTM mode
Keywords: MLSMR, MLPCN, NIH Roadmap, qHTS, NCGC, Core binding factor, CBF, CBF-beta, Acute myeloid leukemia
For the compound `O=C1OCC2OC(O)C(O)C(O)C2OC(=O)c2cc(O)c(O)c(O)c2-c2c(O)c(O)c3oc(=O)c4c(c(O)c(O)c5oc(=O)c2c3c54)-c2c1cc(O)c(O)c2O` (configuration not stated), the Potency was 0.224 µM (active).
Under `COC(=O)[C@H](CC(C)C)NC(=O)N1CCCCC1C` (some centres not stated) stands “inactive”.
With `CCOC(=O)C1CCCN(C(=O)Nc2c(-c3ccccc3)noc2C)C1` (configuration not stated) the entry was “inactive”; with `CCCCNC(=O)Nc1ncn[nH]1`, “inactive”.
Under `Cc1cccc(-c2n[nH]c(=S)n2/N=C/c2ccco2)c1` stands “inactive”; under `O=C(N/N=C/c1ccncc1)c1cnccn1`, “inactive”.
In the case of `CN(C)c1ccc(N2C(=O)CC(c3ccccc3)CC2=O)cc1`, the Potency entry is “inactive”.
With `NC(=S)N/N=C/c1ncc(C(F)(F)F)cc1Cl` the figure was 25.1 µM (active).
With `CC(=O)Oc1cc2cccc(OC(C)=O)c(=O)c2c(OC(C)=O)c1OC(C)=O` the figure was 1.12 µM (active); with `O=[N+]([O-])c1cc2c(cc1/C=N/n1c(-c3ccccn3)n[nH]c1=S)OCO2`, 10 µM (active); with `COc1ccc(Nc2cc(=O)n(-c3ccccc3)c3c2c(=O)n(C)c(=O)n3C)cc1`, “inactive”.
Consider `Fc1ccc(-c2cc(-c3cccs3)cc(-c3ccccc3)n2)cc1`, for which the Potency entry is “inactive”.
Under `COc1ccc(/C=N/OC(=O)c2ccc(Cl)cc2)c(Cl)c1OC` stands “inactive”; under `CC(=O)c1cnn(-c2ccc(Cl)c(Cl)c2Cl)c1C`, “inactive”; under `CCC1(CC)Nc2ccccc2C(=O)N1c1ccc(OC)cc1`, “inactive”.
Under `O=C(O)c1ccc(/C=N\Nc2ccc(S(=O)(=O)N3CCOCC3)cc2[N+](=O)[O-])cc1` stands “inactive”; under `CN(C)c1nc(-c2ccccn2)nnc1-c1ccccc1`, 1.41 µM (active).
With `CCOC(=O)C(=CNNc1c(C)csc1C(=O)OC)C(=O)OCC` the entry was “inactive”.
With `Cc1ccccc1NC(=S)Nc1ccccn1`, the Potency entry was “inactive”.
Under `NC(=O)C1CCN(c2c([N+](=O)[O-])cc(C(F)(F)F)cc2[N+](=O)[O-])CC1` stands “inactive”.
With `c1ccc(-c2ccc(-c3ccccn3)nn2)nc1` the figure was 2.82 µM (active); with `O=C1C(CCC(O)c2ccc(F)cc2)C(c2ccc(O)cc2)N1c1ccc(F)cc1` (configuration not stated), 15.8 µM (active).
Regarding `COCc1cc(=O)n2[nH]c(-c3ccco3)cc2n1`, the Potency result is “inactive”.
Under `CC(C)(C)OC(=O)N1CCC[C@H]1c1nnc(SCc2ccccc2)o1` stands “inactive”.
Under `O=C(O)c1ccccc1N/N=C/c1cc(Br)cc(Br)c1O` stands “inactive”.
Under `COCc1cc(=O)[nH]c2c1c(-c1ccccc1)nn2C` stands “inactive”; under `CN1CCN(c2nnc(-c3ccccc3)c(-c3ccccc3)n2)CC1`, “inactive”.
On to `CCc1c(-c2ccccc2)[n+](=O)c2c(n1[O-])CCC2`, for which the Potency entry is “inactive”.
Under `O=C1c2ccccc2C(=O)c2c(Nc3ccc(CCO)cc3)ccc(O)c21` stands 0.794 µM (active); under `Cc1ccc(C2N=C(N)Nc3nc(=O)c4ccccc4n32)cc1` (configuration not stated), “inactive”; under `Nc1nc(-c2ccccc2)c(N=Nc2ccccc2Cl)s1`, 4.34 µM (active).
With `CN1CCN(C(=O)Nc2cccc(-c3ccccc3)c2)CC1` the entry was “inactive”; with `COC(=O)c1[nH]c2cc(OC)ccc2c1NC(=O)c1c(F)cccc1F`, “inactive”; with `Cn1c(=O)c2cc3ccccc3nc2n(C)c1=O`, “inactive”.
With `CCOc1ccc(/C=C2\CCc3ccccc3C2=O)cc1` the entry was “inactive”; with `O=C(CCCCCCCCCCC(=O)NCc1cccnc1)NCc1cccnc1`, “inactive”; with `COc1ccc(/C(C)=N/NC(=O)CNC(=O)Cc2ccccc2)c(OC)c1`, “inactive”.
Regarding `O=C1Nc2ccccc2C1(O)Cc1ccccn1` (configuration not stated), the Potency result was “inactive”.
Under `O=C1CC(Sc2ccc(Cl)cc2)C(=O)N1c1ccc2c(c1)OCCO2` (configuration not stated) stands “inactive”; under `Cc1ccc(S(=O)(=O)NC(=O)Nc2ccc(OC(F)F)cc2)cc1`, “inactive”.
Under `COc1ccc(C(=O)/C=C/Nc2cc(C)ccn2)cc1` stands “inactive”.
With `Fc1ccccc1/C=N/n1c(-c2cccnc2)n[nH]c1=S` the entry was “inactive”; with `Cc1ccc(-c2c[n+](CC(=O)Nc3ccccc3C)c3n2CCC3)cc1`, “inactive”; with `COc1cccc(C2/C(=C(/O)c3ccccc3)C(=O)C(=O)N2Cc2ccco2)c1` (configuration not stated), “inactive”.
Turning to `Cn1c(=O)c2c(nc(N3CCOCC3)n2C/C=C/c2ccccc2)n(C)c1=O`, the Potency result is “inactive”.
With `CC(C)(C)NC(=O)NCCc1ccccc1`, the Potency entry was “inactive”.
With `CCOC(=O)CSc1nnc(Cn2nnc3ccccc32)n1-c1ccc(F)cc1` the entry was “inactive”; with `Cc1nn(-c2ccccc2)c(NC(=O)c2cccs2)c(-c2ccccc2Cl)c1=O`, “inactive”; with `O=C(N/N=C/c1ccc(Br)s1)c1ccco1`, “inactive”.
With `O=C(N/N=C/c1ccc2c(c1)OCCO2)c1ccncc1` the entry was “inactive”; with `CC(=O)Oc1cc(-c2coc3cc(OC(C)=O)c(OC(C)=O)c(OC(C)=O)c3c2=O)cc(OC(C)=O)c1OC(C)=O`, 1 µM (active).
For `CCCCNC(=O)Nc1ccccc1CC`, the Potency result was “inactive”.
With `O=C(/C=C/c1ccccc1)Nc1cccnc1Oc1ccccc1F` the entry was “inactive”; with `C/C(=N\Nc1ccc(C#N)cc1[N+](=O)[O-])c1ccc(O)cc1`, “inactive”.
With `CC1CC(C)(C)OC(C[N+]2(C)CCCCC2)O1` (configuration not stated) the entry was “inactive”.
Under `c1ccc(-c2nnc(-c3ccccn3)nc2NC2CCCCC2)cc1` stands 2.24 µM (active).
With `O=C1CSC(=S)N1/N=C/c1ccc(O)c(O)c1O`, the Potency was 0.562 µM (active).
